We go through 28 molecules from PubChem BioAssay (EPA / NIEHS).

Molecules are shown by their SMILES. Inconclusive results are not listed. Activity calls are given as the source filed them. Rule for the calls: active = hit-call score of the fitted dose curve at least 0.9, where 1 is the maximum; inconclusive = response in the unintended direction; inactive = score below 0.9.

Sequence of Cytochrome P450 2C19 (Homo sapiens) (P33261 whole entry, looked up): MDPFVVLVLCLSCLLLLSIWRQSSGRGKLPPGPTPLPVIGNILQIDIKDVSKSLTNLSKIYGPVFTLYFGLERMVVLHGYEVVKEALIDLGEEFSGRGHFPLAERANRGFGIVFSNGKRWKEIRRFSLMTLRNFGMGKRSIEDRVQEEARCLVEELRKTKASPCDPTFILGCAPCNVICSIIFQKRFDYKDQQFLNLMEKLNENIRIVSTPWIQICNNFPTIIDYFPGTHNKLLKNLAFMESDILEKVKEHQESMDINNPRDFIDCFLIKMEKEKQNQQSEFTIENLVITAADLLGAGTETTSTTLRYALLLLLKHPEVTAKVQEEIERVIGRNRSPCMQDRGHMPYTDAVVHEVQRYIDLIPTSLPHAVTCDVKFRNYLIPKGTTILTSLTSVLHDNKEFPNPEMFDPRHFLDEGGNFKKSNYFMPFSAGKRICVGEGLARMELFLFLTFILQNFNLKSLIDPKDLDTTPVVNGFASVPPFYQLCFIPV

Read-out in the test: Cytochrome P450 2C19 (Homo sapiens) (UniProt P33261)
The test can be described thus: CLD_CYP2C19_48hr: CellzDirect (CLD) Gene Expression Assay for xenobiotic metabolism (CYP2C19) at 48 hours (AID 2283700).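 Note: fitted upward so actives raise CYP2C19 mRNA above the 0.2% DMSO vehicle.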 The protocol:
CLD_48hr is a cell-based, multiplexed-readout assay that uses hepatocyte, a human liver primary cell, with measurements taken at 48 hours after chemical dosing in a 96-well plate.CLD_CYP2C19_48hr is one of 16 assay component(s) measured or calculated from the CLD_48hr assay. It is designed to make measurements of mRNA induction, a form of inducible reporter, as detected with chemiluminescence signals by Quantitative Nuclease Protection Assay (qNPA) technology.Data from the assay component CLD_CYP2C19_48hr was analyzed at the endpoint, CLD_CYP2C19_48hr, in the positive analysis fitting direction relative to DMSO as the negative control and baseline of activity. Using a type of inducible reporter, gain-of-signal activity can be used to understand changes in the reporter gene as they relate to the gene CYP2C19. Furthermore, this assay endpoint can be referred to as a primary readout. To generalize the intended target to other relatable targets, this assay endpoint is annotated to the cyp intended target family, where subfamily is xenobiotic metabolism.
Human hepatocyte cultures were treated daily for two consecutive days with fresh dosing solutions containing appropriate concentrations of the 320 ToxCast chemicals (chemical identities were blinded to CellzDirect and other ToxCast collaborators), vehicle control (0.2% DMSO), and positive control inducers as summarized in Table 1. Due to the large number of treatment groups and chemicals examined, the ToxCast chemicals were divided into two groups (spanning two independent cultures of hepatocytes from separate donor preparations (Hu778: ToxCast plates 1 and 2; Hu776: ToxCast plates 3 and 4). Each preparation of human hepatocyte cultures was treated with respective vehicle control, medium only control, set of six positive controls/reference chemicals for the five hepatic receptor pathways, and a subset of eight of the ToxCast chemicals (indoxacarb, pyrithiobac-sodium, norflurazon, cyhalofop-butyl, methomyl, thiram, acetochlor, and propiconazole). These replicate data, coupled with internal replicates designed within the blinded ToxCast chemical library, provided additional data to evaluate interindividual differences between hepatocyte preparations and their potential impact on chemical profiles.Cell morphology and integrity were evaluated using phase-contrast microscopy as an indicator of hepatocyte cell health (Tyson & Green, 1987). Cultures for each treatment group (i.e., media, vehicle [0.2% DMSO], positive control inducers [multiple concentrations], and the ToxCast chemicals [multiple concentrations]) were observed and cell morphology was assessed relative to vehicle control cultures at each harvest time point (0, 6, 24, or 48 h). […] Images were evaluated at the conclusion of the study to assess changes in cell integrity and account for the effects of chemical exposure on uncharacteristic changes in concentration-dependent gene expression profiles. The results from these determinations of apparent cytotoxicity were annotated (yes/no) alongside the corresponding qNPA data for reference.At the conclusion of each treatment period, hepatocyte cultures (96-well) were washed with 1 volume of HBSS, lysed by addition of 25 ul ArrayPlate lysis buffer (HTG, Tucson, AZ), and 70 ul/well of Denaturation Oil, denatured by incubation at 95C for 10 min, and frozen at approximately -70C until analysis by nuclease protection assay (qNPA) (Roberts et al., 2007). For qNPA analysis, cell lysates were thawed at 50C for approximately 30 min, qNPA probes were added, and samples were incubated at 95C for 10 min to begin the detection process by denaturing the target RNA, dissociating the duplexes and secondary structure hybridization. At the conclusion of the hybridization period, S1 nuclease reagent was added to each sample to digest all nonprotected nucleotides at 50C for 60-90 min. […]
Regarding `O=C(O)C(F)(F)C(F)(F)C(F)(F)C(F)(F)C(F)(F)C(F)(F)C(F)(F)F`, the result was inactive.

With `CCC(C)Nc1c([N+](=O)[O-])cc(C(C)(C)C)cc1[N+](=O)[O-]` (stereo not drawn), the molecule was called inactive.

On to `COC(=O)c1ccccc1S(=O)(=O)NC(=O)Nc1nc(C)nc(OC)n1`, for which the outcome was inactive.

Take `Oc1ccc(Cl)cc1Cc1ccccc1`: the result was inactive.

In the case of `CNC(=O)/C=C(\C)OP(=O)(OC)OC`, the molecule was classed as inactive.

`C#CCN1C(=O)COc2cc(F)c(N3C(=O)C4=C(CCCC4)C3=O)cc21`: the call was inactive.

As for `O=C(NC(=O)c1c(F)cccc1F)Nc1ccc(OC(F)(F)C(F)OC(F)(F)F)c(Cl)c1` (stereo not drawn), the molecule was classed as inactive.

In the case of `O=C(O)CCCOc1ccc(Cl)cc1Cl`, the call was inactive.

On to `O=C1c2ccccc2C(=O)N1SC(Cl)(Cl)Cl`, for which the outcome was inactive.

Turning to `CC1(C)C(C=C(Cl)Cl)C1C(=O)OC(C#N)c1ccc(F)c(Oc2ccccc2)c1` (stereo not drawn), the result was inactive.

Turning to `CC(C)OC(=O)Nc1cccc(Cl)c1`, the molecule was classed as inactive.

As for `CNC(=O)Oc1ccccc1OC(C)C`, the call was inactive.

In the case of `CC[C@H](C)[C@H]1O[C@]2(C=C[C@@H]1C)C[C@@H]1C[C@@H](C/C=C(\C)[C@@H](O[C@H]3C[C@H](OC)[C@@H](O[C@H]4C[C@H](OC)[C@@H](O)[C@H](C)O4)[C@H](C)O3)[C@@H](C)/C=C/C=C3\CO[C@@H]4[C@H](O)C(C)=C[C@@H](C(=O)O1)[C@]34O)O2` (tested in a mixture with another compound), the result was inactive.

`O=C(O)COc1ccc(Cl)cc1Cl`: the molecule was called inactive.

For the molecule `CNC(=O)CSP(=S)(OC)OC`, the outcome was inactive.

Turning to `CCN(CC)C(=O)SCc1ccc(Cl)cc1`, the molecule was classed as inactive.

Take `OCCOc1ccccc1`: the result was inactive.

Consider `Cc1cc(C)nc(NC(=O)NS(=O)(=O)c2ccccc2C(=O)OC2COC2)n1`, for which the result was inactive.

`Cc1[nH]c(=O)n(C(C)(C)C)c(=O)c1Cl`: the molecule was classed as inactive.

For the molecule `Oc1cc(Cl)ccc1Oc1ccc(Cl)cc1Cl`, the call was inactive.

Take `N#CN`: the molecule was called inactive.

For the molecule `COC(=O)c1ccccc1CS(=O)(=O)NC(=O)Nc1nc(OC)cc(OC)n1`, the call was inactive.

As to `COP(=O)(OC)OC=C(Cl)Cl`, the molecule was classed as inactive.

In the case of `O=C(Nc1ccccc1)Nc1cnns1`, the result was inactive.

Take `N#Cc1c(Cl)c(Cl)c(Cl)c(C#N)c1Cl`: the call was inactive.

For `C[C@H]1[C@H](c2ccc(Cl)cc2)SC(=O)N1C(=O)NC1CCCCC1`, the call was inactive.

For the molecule `O=S1OCC2C(CO1)C1(Cl)C(Cl)=C(Cl)C2(Cl)C1(Cl)Cl` (stereo not drawn), the molecule was classed as inactive.

Consider `CC(C)(C)C(O)C(Oc1ccc(Cl)cc1)n1cncn1` (stereo not drawn), for which the molecule was classed as inactive.
